Screens: PubChem BioAssay, National Center for Advancing Translational Sciences (NCATS)
GLP1R cytotox: cytotoxicity counter-screen for GLP-1 receptor inverse agonists. Potency, µM (highest dose often 38.3 µM), for the others: at the highest dose activity change, negative = inhibition, actives largely listed as inhibitors. HEK293 cAMP-luciferase reporter cells, luminescence, 24 h. 410,000 tested, 0.13% active;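 also: loss of luciferase light is scored as toxicity; potency is read from the fitted curve at half-maximal effect; % is scaled to controls: 0 for no effect and ±100 for the full control effect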
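Step one: seed cells (200 cells/uL, DMEM with 10% Nu serum, 1% pen-strep). Step two: 12-hour incubation at 37 deg C. Step three: pin 23 nL compound, incubate 24 hr. Step four: add luciferase reagent, read luminescence 12 min later.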
LDHA inh: blocks human lactate dehydrogenase A; P00338; purified LDHA, NADH/diaphorase-resazurin fluorescence; hits give low values; activity change, % (values are at about 110 or 230 µM); 480,000 tested, 0.15% active; AID 1347041; in the data active = activity change below about -30%; inconclusive = mostly about -25% to -30%;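 also: plate controls were DMSO wells for no effect and wells without enzyme for full effect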
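LDH5 2 nM; NADH 0.06 mM, pyruvate 0.2 mM; 200 mM Tris pH 7.4, EDTA, Tween-20; 5 min RT. Detection: diaphorase 0.133 mg/mL + resazurin 37 µM, fluorescence ex540/em590 at 0 and 20 min; normalized to enzyme-free and DMSO wells.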
GLP1R ag: GLP-1 receptor (human) agonism. P43220. HEK293 GLP-1R CRE-luciferase, luminescence, 4-6 h; cells express a hypersensitive GLP-1R form. Potency, µM (series often up to 45.6 µM), for the others: at the highest dose activation, usual class: activators. 380,000 tested, 0.007% active; also: potency is read from the fitted curve at half-maximal effect; % of control where 0% means no effect
Target sequence (P43220 whole entry, looked up): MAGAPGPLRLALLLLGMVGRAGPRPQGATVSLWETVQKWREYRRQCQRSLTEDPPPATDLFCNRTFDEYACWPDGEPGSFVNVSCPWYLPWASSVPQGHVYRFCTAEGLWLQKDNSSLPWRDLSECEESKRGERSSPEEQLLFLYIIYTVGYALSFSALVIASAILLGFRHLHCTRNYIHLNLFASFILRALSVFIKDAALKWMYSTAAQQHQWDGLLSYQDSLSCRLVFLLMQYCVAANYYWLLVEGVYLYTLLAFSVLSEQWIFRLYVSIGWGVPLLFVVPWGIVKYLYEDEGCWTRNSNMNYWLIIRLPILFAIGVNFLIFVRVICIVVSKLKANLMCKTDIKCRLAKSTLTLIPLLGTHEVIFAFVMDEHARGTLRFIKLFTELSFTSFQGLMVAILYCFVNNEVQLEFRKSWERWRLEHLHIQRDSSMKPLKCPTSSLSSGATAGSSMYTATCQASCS
ClpP mod: qHTS Assay for Activators of ClpP. ATP-dependent Clp protease proteolytic subunit (Bacillus subtilis (strain 168)), P80244. purified B. subtilis ClpP, FRET peptide cleavage, 20 min. Potency, µM (titrated, usually from 57.5 µM), without a hit: at the top dose activity change, negative = active. 340,000 tested, 1.9% active. AID 651965, 2013; active = well fitted falling curve with a large enough effect; inconclusive = small, poorly fitted or top-dose-only effect; inactive = no such curve, though single readings can be large or run the other way; also: potency is read from the fitted curve at half-maximal effect; the source files actives as falling curves though it sought activators and does not explain the sign; nearly all actives have a fitted effect of over 65% in size
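ClpP 10 microg/mL final, pH 8 Tris/KCl buffer with BSA, glycerol, Tween-20; compound pinned in; FRET-FV substrate; RT 20 min; Ex320/Em430; ΔFRET vs ADEP 5.8 microM, DMSO, no enzyme.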
GLP-1R inv ag: GLP-1 receptor (human) inverse agonism | P43220 | HEK293 GLP-1R CRE-luciferase, luminescence, 24 h; GLP-1R form is constitutively active | Potency, µM (doses to about 38.3 µM), for the others: at the top dose activity change, negative = inhibition, actives largely listed as inhibitors | 410,000 tested, 1.6% active | AID 624417; also: potency is read from the fitted curve at half-maximal effect; % is scaled to controls: 0 for no effect and ±100 for the full control effect; nearly all actives have a fitted effect of over 55% in size
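Seeding at 200 cells/uL, 12 h culture, 24 hr compound treatment, then luciferase reagent and a luminescence read; cells are HEK293 stably expressing a constitutively active GLP-1R plus cAMP-responsive luciferase.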
p53 reactivator: mutant p53 re-activation in reporter cells. Potency, µM (doses to about 92.2 µM), for the others: at the highest dose activity change, positive = activation, usual class: activators. 320,000 tested, 0.063% active. H1299 p53-A138V BP100-luciferase reporter, luminescence, 24 h; also: potency is read from the fitted curve at half-maximal effect; % of control where 0% means no effect; nearly all actives have a fitted effect of over 45% in size
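H1299 (p53-null), stable ts p53-A138V + BP100-Luc; 1000 cells/well, Opti-MEM/10% FBS; cpd 4 pt, 1:5; 24 h, 37 deg C, 5% CO2; detection reagent 10 min RT; luminescence.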
ClpP inh valid: Bacillus subtilis ClpP inhibition, validated hit. AID 743245. purified B. subtilis ClpP, FRET-FV substrate cleavage, 20 min. shares compounds with ClpP mod. Potency, µM (doses to about 57.5 µM), for inactives: at the top dose activity change, negative = inhibition, hits mostly inhibitors. 470 tested, 40% active; also: potency is read from the fitted curve at half-maximal effect; % is scaled to controls: 0 for no effect and ±100 for the full control effect; nearly all actives have a fitted effect of over 70% in size
The depositor's hits bear a star; ? = inconclusive; nt = no result shown; [ ] = remark or other dose. Shown are actives, neighbours in structure and some others; about 2.9% of the full set was active somewhere. Unless noted, calls follow the shape of the dose curve; as a rule, active = well fitted curve in the direction sought with a large enough effect; inconclusive = small, poorly fitted or top-dose-only effect, or another doubt; inactive = no such curve, though single readings can be large; an effect the other way counts as inactive or inconclusive.

SMILES | GLP1R cytotox | LDHA inh | GLP1R ag | ClpP mod | GLP-1R inv ag | p53 reactivator | ClpP inh valid
CCOc1cc(C=C2C(=O)NC(=O)NC2=O)ccc1OCC(=O)N1CCOCC1 | 12.8% | 3.9 | -1.5% | 13.5% | 21.5% | -6.4% | nt
O=C(NCCc1ccc(Cl)cc1)c1ccc(Nc2nc3ccccc3n3nnnc23)cc1 | -1.6% | -3.1 | nt | 119.2% | 5.7% | nt | 21.7µM*
CCCNC(=O)c1cnn2c(C)c(Cc3c(C)cc(C)cc3C)c(C)nc12 | 7.3% | -16.6 | nt | 10µM* | -18.2% | nt | -1.1%
Cc1ccc(CNC(=O)c2ccc(Nc3nc4ccccc4n4nnnc34)cc2)cc1 | 4.7% | -4.4 | nt | 130.4% | 9.0% | nt | 2.73µM*
C=CCn1cccc(/C=C/C(=O)c2ccc(C(C)(C)C)cc2)c1=S | ? | -5.2 | -20.7% | -2.0% | 12.6µM* | -19.2% | nt
CC(=O)Nc1cc(-c2cccc(C(=O)NCCN(C)C)c2)cn2c(-c3cccc(C(F)(F)F)c3)cnc12 | ? | -1.2 | 2.0% | -23.6% | ? | nt | nt
O=c1c2ccccc2nc(-c2ccco2)n1-c1ccccc1 | -1.2% | -2.9 | 29.9% | ? | ? | -10.0% | nt
CC1(C)CCCN1CCC(C(N)=O)(c1ccccc1)c1ccccc1 | -1.1% | -4.8 | 8.3% | nt | 4.8% | nt | nt
COc1ccc(-n2c(=O)[nH]c3ccccc3c2=O)c(OC)c1 | -20.3% | -1.6 | 2.5% | -6.6% | 1.3% | -2.7% | nt
CC(=O)Nc1ccc(S(=O)(=O)N2Cc3ccccc3-n3nncc3C2)cc1 | -6.1% | -30.0* | 3.1% | -0.8% | 7.4% | nt | nt
COc1cc2c(cc1OC)C(C(=O)N(C)C1CCCCC1)C1CCCCN1C2=O (stereo not drawn) | -9.2% | 1.9 | -1.7% | -13.4% | 22.1% | -3.8% | nt
CCOC(=O)C(O)(c1ccc(N(C)C(=O)c2ccc(Cl)c(Cl)c2)cc1)C(F)(F)F (stereo not drawn) | -18.9% | 0.7 | 16.1% | -13.9% | ? | 1.1% | nt
Cc1ccc2sc(N(CCCN(C)C)C(=O)CCS(=O)(=O)c3ccccc3)nc2c1C | ? | -1.0 | -2.5% | 0.9% | ? | -24.0% | nt
COc1ccc(S(=O)(=O)NC(CC(=O)N2CCC3(CC2)OCCO3)c2ccco2)cc1 (stereo not drawn) | 5.7% | -12.1 | -11.4% | 2.82µM* | -1.0% | 13.1% | -1.9%
CCOC(=O)c1ccccc1NC(=O)c1c(O)[nH]c(=O)[nH]c1=O | 5.9% | -1.5 | -0.6% | -9.9% | 9.4% | nt | nt
O=C(COC(=O)Cc1ccccc1)Nc1cc(S(=O)(=O)N2CCOCC2)ccc1N1CCCC1 | -1.0% | -6.3 | -3.4% | -12.1% | 26.5% | 6.9% | nt
CCCCC(=O)Nc1c(C(=O)N2CCN(c3ccccc3F)CC2)oc2ccccc12 | -14.2% | 0.7 | nt | 1.26µM* | ? | nt | -2.0%
COc1ccc2[nH]c(C)c(CCNCc3cn(C)c4ccccc34)c2c1 | ? | -8.3 | -4.4% | -9.9% | 2.82µM* | -6.1% | nt
CNc1ccc2oc(C[C@H]3O[C@@]4(CC[C@H]3C)O[C@H]([C@H](C)C(=O)c3ccc[nH]3)[C@H](C)C[C@H]4C)nc2c1C(=O)O | ? | 8.8 | -4.0% | 4.6% | ? | 1.0% | 27.3µM*
Cc1ccccc1C(=O)Nc1cc(-c2ccc(Cl)cc2)nn1-c1ccccc1 | 0.1% | -5.6 | nt | 144.9% | 9.7% | nt | -28.9%
COCOC1CCC2C3CCC4=CC(=O)CCC4=C3C=CC12C (stereo not drawn) | 12.5% | 31.6 | 4.5% | -6.0% | 0.9% | nt | nt
